Bioassay records from PubChem.
This is a sample that favours compounds with a hit; in the whole collection about 4.1% have one here.
hgDAF12 agonist: hgDAF-12 agonism, primary luciferase screen | HEK293 GAL4-hgDAF12 UAS-luciferase reporter, agonist luminescence; normalized to butyrate control | activation, % at 6.8 µM | 370,000 tested, 1.8% active | AID 687014;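 active = activation above a cutoff set at the mean of all screened compounds plus 3 SD, cut at about 10% in these data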;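 also: 0% = DMSO wells and 100% = sodium butyrate wells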
DAX1 inh-1: inhibitors of human orphan nuclear receptor DAX1 (NR0B1); P51843; HEK293 Gal4-DAX1 luciferase reporter, luminescence; inhibition, % at 6.75 µM; 340,000 tested, 0.99% active; AID 504766;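 active = inhibition above the mean over all tested compounds plus 3 SD, cut at about 4.2% in these data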;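 also: 0% = DAX1-transfected cells with DMSO and 100% = empty-vector control cells with DMSO; inhibition shows as a rise in luminescence from relieved DAX1 repression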
Target sequence (P51843 207-470 limits assumed): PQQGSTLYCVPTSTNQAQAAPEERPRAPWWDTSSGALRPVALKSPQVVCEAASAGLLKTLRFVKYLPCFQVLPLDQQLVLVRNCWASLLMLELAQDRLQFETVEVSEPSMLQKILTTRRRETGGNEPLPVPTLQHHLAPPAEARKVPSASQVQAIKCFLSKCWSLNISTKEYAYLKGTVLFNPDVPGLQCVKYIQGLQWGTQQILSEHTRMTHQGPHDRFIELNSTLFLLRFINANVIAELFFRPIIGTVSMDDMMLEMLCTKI
ssDAF12 agonist: activators of S. stercoralis DAF-12 nuclear receptor. 370,000 tested, 1% active. activation, % at 6.8 µM. HEK293 ssDAF-12/GRIP1 lit1-tk-luc reporter, luminescence; % of 3 µM dafachronic acid response;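 active = activation above the mean over all tested compounds plus 3 SD, cut at about 0.9% in these data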;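 also: 0% = DMSO-only wells and 100% = 3 µM delta7-dafachronic acid wells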
hcDAF-12 act: activators of H. contortus DAF-12 nuclear receptor; 370,000 tested, 1.4% active; activation, % at 6.8 µM; AID 652067; HEK293 hcDAF-12 lit1-tk-luc reporter, luminescence; 0% DMSO, 100% Δ7-dafachronic acid;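 active = activation above the mean of all tested compounds plus 3 SD, cut at about 5.5% in these data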;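 also: 100% = response to 3 µM Δ7-dafachronic acid high control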
DAX1 inh-2: inhibitors of DAX1 repression of SF-1 activated StAR promoter; AID 652010; inhibition, % at 6.8 µM; 370,000 tested, 1.1% active; HEK293T StAR-luciferase reporter, SF-1/DAX-1 repression relief;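 active = inhibition above the mean over all tested compounds plus 3 SD, cut at about 3.6% in these data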;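 also: 0% = DAX-1 cells with DMSO and 100% = cells lacking DAX-1 with DMSO; higher inhibition means more luminescence from relief of DAX-1 repression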
The depositor's hits bear a star; / = no result shown.

SMILES	hgDAF12 agonist	DAX1 inh-1	ssDAF12 agonist	hcDAF-12 act	DAX1 inh-2
CN(Cc1cnccn1)C(=O)CC1C(=O)NCCN1Cc1ccc(F)cc1Cl (centres undefined)	0.7	-0.6	-1.1	-1.1	0.4
Cn1c(=O)c(=O)n(C)c2cc(S(=O)(=O)N3CCN(c4ccccc4Cl)CC3)ccc21	6.8	/	0.4	0.2	0.4
COc1cccc(-c2cc(C(=O)Nc3cccc(O)c3)no2)c1	10.7*	-1.6	-0.2	5.4	3.5
CCCCn1c(SCC(=O)NCCOC)nc2ccc(N3CCOCC3)cc2c1=O	-2.0	4.8*	-1.3	-2.2	0.2
O=C(CSc1cccs1)Nc1ccc2ccccc2c1	9.0	1.2	-1.0	-0.8	-0.2
Cc1ccc2oc(-c3ccc(NC(=O)CC(C)C)cc3)nc2c1	10.8*	2.0	-0.4	2.4	2.5
COc1ncnc2c1ncn2CCCNCc1ccccc1	-0.8	-0.6	-1.1	-1.1	0.2
C/C(=N\Nc1nncc2ccccc12)c1ccc(C(C)(C)C)cc1	/	4.9*	/	/	/
CN(C)c1ccc(/C=N/Nc2cccc(C(=O)O)c2)cc1	11.6*	-3.4	0.1	5.3	1.5
CCCCNC(=O)CSc1nc2ccsc2c(=O)n1CCCC(=O)NCCc1ccc(S(N)(=O)=O)cc1	2.8	6.1*	-1.8	0.0	0.8
O=C(NCc1ccccc1)[C@@H]1CCCN1C(=O)[C@H]1CCCN1C(=O)c1ccc(Cl)cc1	-1.4	/	-1.1	-1.1	-0.8
Cc1cc(C(=O)NCC2CCCO2)sc1C (centres undefined)	2.2	0.3	-0.6	-0.6	2.9
O=C(O)CCc1ccc(-c2cccs2)n1NC(=O)c1ccc(O)cc1	1.7	-1.5	-1.0	0.3	0.2
COC(=O)c1cccc2c1NC(=O)C2=O	-0.1	8.0*	-0.9	0.9	-0.3
CC(C)CN(C)C(=O)CCc1nnc(Cc2cccc(C(F)(F)F)c2)o1	11.4*	2.7	-0.8	2.3	2.2
O=c1c2cc(NC(=S)N3CCCCC3)ccc2nc2n1CCCCC2	5.3	0.0	1.1*	0.2	-0.5
CCOC(=O)c1[nH]c2ccc(OC)cc2c1NC(=O)c1ccccc1C(=O)O	4.7	4.3*	-0.4	2.3	1.0
COc1ccc(NC(=S)NC(=O)/C=C/c2ccccc2)cc1	-2.2	-0.6	-1.6	-1.6	-0.5
Cc1ccc(NC(=O)c2ncc(Cl)c(Cl)c2Cl)cc1C	5.5	2.5	-0.4	5.9*	0.2
CCOC(=O)c1ccc(NC(=O)c2ccccc2)cc1	10.8*	0.5	-0.8	3.9	2.0
CC(O)c1nc2cc([N+](=O)[O-])ccc2n1Cc1ccccc1 (centres undefined)	-1.2	-0.9	-1.4	-1.5	-0.2
COc1ccc(Cl)cc1-c1cc(C(=O)Nc2ccccc2)[nH]n1	6.2	/	0.0	3.5	3.5
C=CCc1cc(Cl)ccc1OCCNCCCOC	-0.7	7.1*	-1.6	-1.8	-0.6
Cc1cccn2cc(-c3ccc4c(c3)NC(=O)CO4)nc12	1.7	-1.6	-1.1	-0.5	-0.6
CN(C)/C=N/c1ncc(C(=O)c2ccc(-c3ccccc3)cc2)s1	11.6*	-0.2	-2.2	-0.2	0.0
SMILES	hgDAF12 agonist	DAX1 inh-1	ssDAF12 agonist	hcDAF-12 act	DAX1 inh-2
CCOC(=O)COC(=O)c1ccc(O)cc1	-0.3	-0.2	-1.3	1.9	0.1
COc1ccc(CCN2CC(C(=O)Nc3ccccc3F)CC2=O)cc1OC (centres undefined)	-0.9	4.6*	-0.5	-0.8	-0.9
Cc1c(/C=C/C(=O)c2ccc(C(C)C)cc2)cnn1C	2.5	-0.3	-2.0	-2.1	-0.8
CCCCS(=O)(=O)N1CCCc2nc(-c3ccc(Br)cc3)ccc21	1.8	/	-0.9	0.9	0.7
NCC(c1ccco1)c1c[nH]c2ccccc12 (centres undefined)	-1.3	-0.6	0.0	6.1*	0.1
Cc1ccc(C(=O)n2ccc3ccc(-c4ccc5ccn(Cc6ccccc6)c5c4)cc32)cc1	2.8	/	-0.3	6.2*	-0.1
CCc1nc2ccc(C(=O)NCc3cccs3)cn2c1N(C)Cc1nccs1	-0.4	/	-1.9	-3.2	-3.4
COC(=O)c1ccc(OCC(=O)c2ccccc2OC)cc1	2.9	0.8	-1.4	-0.3	0.6
Cc1csc(NC(=O)c2cc3c(s2)CCCCC3)n1	-2.1	-3.9	-1.3	3.4	-1.2
COCCN1C(=O)CN(S(C)(=O)=O)CC1(C)C(=O)NC(C)C (centres undefined)	1.3	/	-0.8	0.0	-0.8
COc1cccc(C2CC(OCCF)=CC(=O)O2)c1 (centres undefined)	-1.9	/	-1.1	-0.9	-0.3
COc1cccc([C@@H]2NC(=O)C/C=C/[C@H](C)[C@H](c3cccc(OC)c3)NC(=O)C/C=C/[C@@H]2C)c1	-2.1	/	-0.2	-0.3	-0.9
Cc1nc(N)sc1C(=O)N/N=C/c1c[nH]c2ccccc12	10.7*	-1.1	-0.6	4.5	0.1
Cc1cccc(CN2CCc3c([nH]c4ccccc34)C2CC(C)C)n1 (centres undefined)	-2.7	4.7*	0.2	5.1	-0.5
COc1ccc(Cl)cc1-c1nc(SCC(=O)NC(C)C(C)C)n[nH]1 (centres undefined)	0.4	7.3*	-1.6	-0.8	0.1
CCC[C@H]1[C@@H](NC(=O)C2CCC2)CC[C@@]23CCCN2C(=O)CCC[C@@H]13	-2.0	/	-1.0	-1.0	/
CCCCCNC(=O)C(C1CC1)n1c(=O)c(-c2cc3ccccc3[nH]2)nc2ccccc21 (centres undefined)	3.3	/	-0.4	2.1	0.1
COc1ccc2cc(C(=O)N3CCCC(Nc4ccc(F)cc4)C3)n(C)c2c1 (centres undefined)	-0.7	1.4	-1.3	-1.4	0.7
Cc1ccnc(NC(=O)Cn2cc([N+](=O)[O-])cn2)c1	11.2*	1.7	-0.8	4.4	3.6
O=c1c(Cl)c(N2CCOCC2)cnn1-c1nc2ccccc2[nH]1	4.8	2.9	-0.7	1.6	4.2*
CCOC(=O)C1=NOC2(C1)C(=O)Nc1c(Cl)cccc12 (centres undefined)	5.2	/	-0.2	5.7*	0.4
CC1CCCCN1CCCNC(=O)c1ccc(Br)cc1 (centres undefined)	1.8	-0.8	-0.7	-0.1	-0.1
O=C1NC(Cc2ccccc2)c2nc3ccc(F)cc3c(=O)n2-c2cc3ccccc3cc21 (centres undefined)	-1.2	-1.8	-0.6	-2.2	-5.1
CCOc1ccc(C(=O)/C=C/c2ccc(SC)cc2)cc1	-3.4	0.3	-2.2	-1.2	-0.6
CC(C)c1nc2ccccc2n1CC(O)COC1CCCCC1 (centres undefined)	-2.9	6.6*	-1.4	-0.7	0.1
